Molecules are shown by their SMILES. Where “and” joins values, the source holds several entries; their conditions need not be identical. Identical values can stand only once. Inconclusive results are not listed. A call without a number means that no potency is given here. Calls of active or inactive are those of the source. The call rests on the fitted dose curve; in most records, active means well fitted curve in the direction sought with a large enough effect in the repeat runs; inconclusive means weak or mixed curves; inactive means no such curve, though single readings can be large; an effect the other way counts as inactive or inconclusive.

The first experiment in a line: qHTS assay to identify small molecule HDAC inhibitors (AID 1259364).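 Further: wild-type HCT-116 cells with endogenous class I/II HDAC activity; top concentration of the series differs between compounds; nearly all actives have a fitted effect of over 45% in size.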 The note with it: HCT-116 HDAC-Glo I/II luminescence, 2 h; series mostly up to 92.4 µM. A digest of the protocol: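 Quantitative high-throughput format: overnight-seeded HCT-116 cells got compounds for 2 hr at 37C; HDAC-Glo I/II reagent added, 30 min RT, luminescence measured.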
On to `Brc1ccc(Br)cc1`, for which the Potency entry is “inactive”.

`COc1ccc(CO)cc1`: the Potency entry was “inactive”. The same measure, in the same setting: as for `NC(=O)CN1CCCC1=O`, the entry is “inactive”; as for `CC(C)(c1ccccc1)c1ccc(O)c(C(C)(C)c2ccccc2)c1`, “inactive”. Still for that read-out and setting: as for `NN=C(N)N`, the entry is “inactive”. Take `CCOP(=O)(OCC)OCC`: the Potency entry was “inactive”. Take `CCNCC`: the Potency result was “inactive”. The same measure, in the same setting: as for `CC(O)CN(CC(C)O)CC(C)O` (centres undefined), the entry is “inactive”; as for `CCNc1nc(Cl)nc(NC(C)(C)C#N)n1`, “inactive”; as for `Cn1c(-c2ccccc2)cc(-c2ccccc2)[n+]1C`, “inactive”. Take `Cc1cc(Cl)ccc1N=CN(C)C`: the Potency entry is “inactive”. Turning to `Cl`, the Potency entry was “inactive”. As for `Clc1cccc(Cl)c1`, the Potency entry was “inactive”.

For `CCCCCCCCCC(CC)c1ccc(S(=O)(=O)O)cc1` (centres undefined), the Potency entry was “inactive”. On to `Nc1ccc([N+](=O)[O-])cc1N`, for which the Potency entry is “inactive”. Turning to `CC(C)(O)C#N`, the Potency entry was “inactive”. On the same count and under the same terms, as for `ClCC(Cl)CCl`, the entry is “inactive”; as for `O=[N+]([O-])c1ccc(Nc2ccccc2)cc1`, “inactive”. Still for that read-out and setting: the same measure for `O=P(OCCCl)(OCCCl)OCCCl`: “inactive”; for `O=S(=O)(O)C(F)(F)C(F)(F)C(F)(F)C(F)(F)C(F)(F)C(F)(F)C(F)(F)C(F)(F)F`: “inactive”; for `COP(=O)(NC(C)=O)SC` (centres undefined): “inactive”. Consider `CS(=O)(=O)NC(=O)c1cc(Oc2ccc(C(F)(F)F)cc2Cl)ccc1[N+](=O)[O-]`, for which the Potency entry was “inactive”. The same measure, in the same setting: as for `[CH3][Sn]([Cl])([Cl])[Cl]`, the entry is “inactive”.

As for `c1ccc(C2CO2)cc1` (centres undefined), the Potency entry is “inactive”. Turning to `O=C1Nc2ccc(Cl)cc2C(c2ccccc2)=NC1O` (centres undefined), the Potency entry was “inactive”. Same read-out and setting: as for `[Cl-].[Cl-].[Cl-].[Fe+3]`, the entry is “inactive”; as for `CCOP(=O)(O)OCC` (tested in a mixture with another compound), “inactive”; as for `ClC(Cl)(Cl)Br`, “inactive”. Take `CN(C)c1ccccc1`: the Potency result is “inactive”. `CCC[CH2][Sn]([Cl])([Cl])[CH2]CCC`: the Potency entry was “inactive”.

With `OC(c1ccc(Cl)cc1)(c1cncnc1)c1ccccc1Cl` (centres undefined), the Potency result was “inactive”. `N#CCCCCC#N`: the Potency entry was “inactive”. As for `CC1CC(=O)O1` (centres undefined), the Potency entry was “inactive”. The same measure, in the same setting: as for `CCCCSP(=O)(SCCCC)SCCCC`, the entry is “inactive”; as for `N#Cc1c(Cl)c(Cl)c(Cl)c(C#N)c1Cl`, “inactive”. On the same count and under the same terms, the same measure for `Nc1ncn[nH]1`: “inactive”; for `N#CC(c1ccccc1)c1ccccc1`: “inactive”.

A further experiment in a line: qHTS assay to identify small molecule HDAC inhibitors - cell viability counter screen (AID 1259365). Further: nearly all actives have a fitted effect of over 50% in size. Further: potency means the concentration at half of the fitted maximal effect. Particulars: HCT-116 viability, CellTiter-Glo ATP luminescence, 2 h; series mostly up to 92.4 µM. A digest of the protocol:
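Measured quantity is CellTiter-Glo luminescence from wild-type HCT-116 cells after compound incubation of 2hr at 37C, 5% CO2; reagent developed 30min at room temperature.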
For orientation: qHTS replaces the single test concentration by a dilution series.
Turning to `Brc1ccc(Br)cc1`, the Potency result was “inactive”.

Regarding `COc1ccc(CO)cc1`, the Potency entry is “inactive”. Still for that read-out and setting: as for `NC(=O)CN1CCCC1=O`, the entry is “inactive”.

Regarding `CC(C)(c1ccccc1)c1ccc(O)c(C(C)(C)c2ccccc2)c1`, the Potency entry was “inactive”. For the compound `NN=C(N)N`, the Potency entry is “inactive”. On the same count and under the same terms, as for `CCOP(=O)(OCC)OCC`, the entry is “inactive”; as for `CCNCC`, “inactive”; as for `CC(O)CN(CC(C)O)CC(C)O` (centres undefined), “inactive”.

Regarding `CCNc1nc(Cl)nc(NC(C)(C)C#N)n1`, the Potency entry is “inactive”. Take `Cn1c(-c2ccccc2)cc(-c2ccccc2)[n+]1C`: the Potency entry is “inactive”.

With `O=C1C(Cl)=C(Cl)C(=O)c2ccccc21`, the Potency was 61.3 µM (active) and 38.6 µM (active). The same measure, in the same setting: as for `Cc1cc(Cl)ccc1N=CN(C)C`, the entry is “inactive”.

For the compound `Cl`, the Potency result was “inactive”. For `Clc1cccc(Cl)c1`, the Potency result is “inactive”. Same read-out and setting: the same measure for `CCCCCCCCCC(CC)c1ccc(S(=O)(=O)O)cc1` (centres undefined): “inactive”. Same read-out and setting: the same measure for `Nc1ccc([N+](=O)[O-])cc1N`: “inactive”; for `CC(C)(O)C#N`: “inactive”. Still for that read-out and setting: the same measure for `ClCC(Cl)CCl`: “inactive”; for `O=[N+]([O-])c1ccc(Nc2ccccc2)cc1`: “inactive”. Consider `O=P(OCCCl)(OCCCl)OCCCl`, for which the Potency result was “inactive”. Take `O=S(=O)(O)C(F)(F)C(F)(F)C(F)(F)C(F)(F)C(F)(F)C(F)(F)C(F)(F)C(F)(F)F`: the Potency result was “inactive”. Still for that read-out and setting: the same measure for `COP(=O)(NC(C)=O)SC` (centres undefined): “inactive”. With `CS(=O)(=O)NC(=O)c1cc(Oc2ccc(C(F)(F)F)cc2Cl)ccc1[N+](=O)[O-]`, the Potency entry is “inactive”. Turning to `[CH3][Sn]([Cl])([Cl])[Cl]`, the Potency entry is “inactive”. Regarding `c1ccc(C2CO2)cc1` (centres undefined), the Potency entry was “inactive”. Same read-out and setting: as for `O=C1Nc2ccc(Cl)cc2C(c2ccccc2)=NC1O` (centres undefined), the entry is “inactive”; as for `[Cl-].[Cl-].[Cl-].[Fe+3]`, “inactive”.

Turning to `CCOP(=O)(O)OCC` (tested in a mixture with another compound), the Potency entry is “inactive”. Still for that read-out and setting: as for `ClC(Cl)(Cl)Br`, the entry is “inactive”; as for `CN(C)c1ccccc1`, “inactive”; as for `OC(c1ccc(Cl)cc1)(c1cncnc1)c1ccccc1Cl` (centres undefined), “inactive”. The same measure, in the same setting: as for `N#CCCCCC#N`, the entry is “inactive”; as for `CC1CC(=O)O1` (centres undefined), “inactive”. `CCCCSP(=O)(SCCCC)SCCCC`: the Potency result is “inactive”. On to `N#Cc1c(Cl)c(Cl)c(Cl)c(C#N)c1Cl`, for which the Potency result is “inactive”.

Take `Nc1ncn[nH]1`: the Potency result is “inactive”.

Consider `N#CC(c1ccccc1)c1ccccc1`, for which the Potency result is “inactive”.

Values taken from PubChem BioAssay (Tox21).
